Assay [1] has as its target Tyrosine-protein kinase SYK (Homo sapiens) (UniProt P43405). The settings on record: at 10 µM.
For assay [2], the target named is T1, Mitogen-activated protein kinase kinase kinase 7 (Homo sapiens) (UniProt O43318).
T1 sequence (whole entry): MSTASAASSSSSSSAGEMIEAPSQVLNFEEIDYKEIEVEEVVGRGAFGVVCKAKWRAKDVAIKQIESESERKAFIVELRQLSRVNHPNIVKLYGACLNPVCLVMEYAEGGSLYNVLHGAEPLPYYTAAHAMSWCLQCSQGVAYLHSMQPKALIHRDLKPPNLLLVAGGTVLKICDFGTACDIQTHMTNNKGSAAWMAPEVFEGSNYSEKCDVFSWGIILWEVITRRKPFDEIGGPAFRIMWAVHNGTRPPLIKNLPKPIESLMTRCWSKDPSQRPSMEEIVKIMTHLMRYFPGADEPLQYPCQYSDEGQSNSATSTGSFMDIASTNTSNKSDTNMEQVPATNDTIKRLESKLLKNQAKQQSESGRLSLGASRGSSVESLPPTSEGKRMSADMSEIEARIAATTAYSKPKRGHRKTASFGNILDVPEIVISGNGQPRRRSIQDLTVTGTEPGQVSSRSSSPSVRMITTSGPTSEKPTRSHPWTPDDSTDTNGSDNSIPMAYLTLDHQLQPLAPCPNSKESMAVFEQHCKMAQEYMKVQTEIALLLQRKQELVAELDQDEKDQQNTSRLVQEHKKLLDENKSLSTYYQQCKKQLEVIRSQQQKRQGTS
The conditions noted are these: at 1 µM.

The target in assay [3] is T1, Mitogen-activated protein kinase kinase kinase 7 (Homo sapiens). The settings on record: at 10 µM.
Assay [4] addresses T2, Serine/threonine-protein kinase TAO1 (Homo sapiens) (UniProt Q7L7X3).
T2 sequence (whole entry): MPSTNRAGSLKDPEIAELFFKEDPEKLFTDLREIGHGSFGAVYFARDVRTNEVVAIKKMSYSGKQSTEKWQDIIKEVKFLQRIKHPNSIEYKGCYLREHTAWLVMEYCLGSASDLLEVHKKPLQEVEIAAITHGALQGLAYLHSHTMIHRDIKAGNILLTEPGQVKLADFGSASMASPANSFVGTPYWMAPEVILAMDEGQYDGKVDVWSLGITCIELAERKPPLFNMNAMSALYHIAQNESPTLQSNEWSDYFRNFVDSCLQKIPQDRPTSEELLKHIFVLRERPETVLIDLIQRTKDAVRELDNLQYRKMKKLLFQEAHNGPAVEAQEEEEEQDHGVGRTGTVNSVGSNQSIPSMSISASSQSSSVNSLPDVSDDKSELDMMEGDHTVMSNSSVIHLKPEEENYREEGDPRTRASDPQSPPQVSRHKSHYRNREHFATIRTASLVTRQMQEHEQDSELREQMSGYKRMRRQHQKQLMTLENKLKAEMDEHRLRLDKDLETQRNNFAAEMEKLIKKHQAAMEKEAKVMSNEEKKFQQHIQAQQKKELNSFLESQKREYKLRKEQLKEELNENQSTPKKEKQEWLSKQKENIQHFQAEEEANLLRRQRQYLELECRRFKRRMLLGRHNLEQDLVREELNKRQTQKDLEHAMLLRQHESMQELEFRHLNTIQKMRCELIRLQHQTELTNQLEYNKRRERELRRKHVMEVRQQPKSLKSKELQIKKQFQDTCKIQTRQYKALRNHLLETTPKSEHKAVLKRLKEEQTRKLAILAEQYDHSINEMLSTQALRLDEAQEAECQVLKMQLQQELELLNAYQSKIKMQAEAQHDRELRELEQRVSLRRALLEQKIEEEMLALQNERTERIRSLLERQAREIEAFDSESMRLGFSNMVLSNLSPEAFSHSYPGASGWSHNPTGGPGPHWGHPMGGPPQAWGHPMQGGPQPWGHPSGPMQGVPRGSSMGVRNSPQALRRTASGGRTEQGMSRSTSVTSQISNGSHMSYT
The settings on record: at 1 µM.

In assay [5] the target is T2, Serine/threonine-protein kinase TAO1 (Homo sapiens). The conditions noted are these: at 10 µM.
Assay [6] has as its target T3, Serine/threonine-protein kinase TAO2 (Homo sapiens) (UniProt Q9UL54).
T3 sequence (whole entry): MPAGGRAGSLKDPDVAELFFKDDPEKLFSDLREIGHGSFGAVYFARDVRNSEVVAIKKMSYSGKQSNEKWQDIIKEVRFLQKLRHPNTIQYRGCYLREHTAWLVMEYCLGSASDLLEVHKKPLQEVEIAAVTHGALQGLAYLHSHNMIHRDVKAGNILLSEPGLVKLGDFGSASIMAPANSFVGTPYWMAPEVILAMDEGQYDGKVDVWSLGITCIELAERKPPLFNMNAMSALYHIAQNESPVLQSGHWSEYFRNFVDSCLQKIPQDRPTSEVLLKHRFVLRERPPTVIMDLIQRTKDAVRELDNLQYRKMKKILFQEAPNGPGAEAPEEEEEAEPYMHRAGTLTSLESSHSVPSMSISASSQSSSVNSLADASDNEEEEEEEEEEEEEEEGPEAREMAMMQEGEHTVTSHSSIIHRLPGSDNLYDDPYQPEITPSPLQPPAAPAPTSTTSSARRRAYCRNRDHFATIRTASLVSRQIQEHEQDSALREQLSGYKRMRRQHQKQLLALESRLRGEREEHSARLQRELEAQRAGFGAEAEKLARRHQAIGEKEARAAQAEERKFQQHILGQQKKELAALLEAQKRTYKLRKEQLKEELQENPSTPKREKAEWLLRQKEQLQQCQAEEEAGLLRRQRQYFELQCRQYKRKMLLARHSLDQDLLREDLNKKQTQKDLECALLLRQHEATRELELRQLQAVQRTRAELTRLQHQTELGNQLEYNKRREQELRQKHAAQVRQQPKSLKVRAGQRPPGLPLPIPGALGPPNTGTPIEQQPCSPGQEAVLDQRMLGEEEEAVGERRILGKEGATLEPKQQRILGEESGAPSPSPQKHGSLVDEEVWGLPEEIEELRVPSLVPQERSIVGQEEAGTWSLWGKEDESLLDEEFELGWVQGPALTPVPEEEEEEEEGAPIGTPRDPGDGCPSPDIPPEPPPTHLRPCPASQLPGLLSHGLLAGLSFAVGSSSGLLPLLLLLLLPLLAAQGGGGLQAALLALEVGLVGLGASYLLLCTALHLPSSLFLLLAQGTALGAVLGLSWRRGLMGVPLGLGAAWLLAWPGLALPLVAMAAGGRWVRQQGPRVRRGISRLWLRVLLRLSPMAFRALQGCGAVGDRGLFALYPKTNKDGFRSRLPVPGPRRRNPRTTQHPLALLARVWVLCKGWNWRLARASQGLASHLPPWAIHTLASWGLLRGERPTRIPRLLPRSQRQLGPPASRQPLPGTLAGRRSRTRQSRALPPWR
The conditions noted are these: at 1 µM.

In assay [7] the target is T3, Serine/threonine-protein kinase TAO2 (Homo sapiens). The settings on record: at 10 µM.
The target in assay [8] is T4, Serine/threonine-protein kinase TAO3 (Homo sapiens) (UniProt Q9H2K8).
T4 sequence (whole entry): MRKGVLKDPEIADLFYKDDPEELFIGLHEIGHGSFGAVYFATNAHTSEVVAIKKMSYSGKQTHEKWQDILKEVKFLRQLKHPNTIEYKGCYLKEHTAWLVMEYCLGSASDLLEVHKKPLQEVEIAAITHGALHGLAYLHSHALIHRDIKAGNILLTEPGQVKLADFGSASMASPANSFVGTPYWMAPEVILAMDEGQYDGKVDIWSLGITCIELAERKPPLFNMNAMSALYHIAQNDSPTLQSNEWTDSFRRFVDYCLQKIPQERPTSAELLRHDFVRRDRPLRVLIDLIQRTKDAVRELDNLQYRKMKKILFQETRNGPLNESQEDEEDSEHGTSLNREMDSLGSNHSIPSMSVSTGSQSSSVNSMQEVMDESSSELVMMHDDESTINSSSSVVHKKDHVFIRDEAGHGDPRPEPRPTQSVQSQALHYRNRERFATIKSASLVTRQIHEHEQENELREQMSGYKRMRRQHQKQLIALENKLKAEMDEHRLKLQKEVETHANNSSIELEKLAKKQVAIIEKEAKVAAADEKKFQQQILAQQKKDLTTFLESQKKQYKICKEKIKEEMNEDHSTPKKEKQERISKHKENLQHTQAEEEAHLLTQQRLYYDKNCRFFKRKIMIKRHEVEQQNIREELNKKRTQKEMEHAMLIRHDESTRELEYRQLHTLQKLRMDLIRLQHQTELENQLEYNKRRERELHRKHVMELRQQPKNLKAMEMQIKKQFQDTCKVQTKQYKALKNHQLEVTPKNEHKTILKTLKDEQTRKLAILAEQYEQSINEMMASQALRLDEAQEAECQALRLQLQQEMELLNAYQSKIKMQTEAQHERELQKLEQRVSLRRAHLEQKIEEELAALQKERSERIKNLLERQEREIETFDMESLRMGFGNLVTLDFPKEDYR
The settings on record: at 1 µM.

The target of assay [9] is T4, Serine/threonine-protein kinase TAO3 (Homo sapiens). The conditions noted are these: at 10 µM.
The target in assay [10] is T5, Serine/threonine-protein kinase TBK1 (Homo sapiens) (UniProt Q9UHD2).
T5 sequence (whole entry): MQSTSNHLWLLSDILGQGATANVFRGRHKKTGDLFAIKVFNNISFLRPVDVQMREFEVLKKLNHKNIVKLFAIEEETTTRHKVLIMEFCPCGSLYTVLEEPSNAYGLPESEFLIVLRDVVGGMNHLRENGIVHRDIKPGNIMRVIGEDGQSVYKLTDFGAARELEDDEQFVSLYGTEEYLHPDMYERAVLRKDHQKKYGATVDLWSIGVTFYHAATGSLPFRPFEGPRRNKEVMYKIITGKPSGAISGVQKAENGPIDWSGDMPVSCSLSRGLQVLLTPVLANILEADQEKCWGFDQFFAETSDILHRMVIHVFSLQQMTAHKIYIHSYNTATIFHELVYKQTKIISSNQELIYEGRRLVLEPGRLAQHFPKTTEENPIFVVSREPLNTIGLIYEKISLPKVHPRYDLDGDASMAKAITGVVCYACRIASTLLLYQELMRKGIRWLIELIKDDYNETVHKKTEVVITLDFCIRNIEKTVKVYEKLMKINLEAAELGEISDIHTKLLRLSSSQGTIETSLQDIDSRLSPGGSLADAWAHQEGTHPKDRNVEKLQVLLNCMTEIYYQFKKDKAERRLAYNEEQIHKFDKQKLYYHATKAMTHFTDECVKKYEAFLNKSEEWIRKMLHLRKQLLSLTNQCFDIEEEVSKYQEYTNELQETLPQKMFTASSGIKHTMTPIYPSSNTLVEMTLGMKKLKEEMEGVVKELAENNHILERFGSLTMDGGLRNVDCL
The settings on record: at 1 µM.

`CC[n+]1c(/C=C/N(C)c2ccccc2)n(-c2ccccc2)c2ccc(-c3nc4ccccc4s3)cc21`: the residual activity was 46% in assay [1]; 100% in assay [2]; 102% in [3]; 93% in assay [4]; 78% in assay [5]; 100% in [6]. For the same compound, the residual activity came to 60% in assay [7], 95% in assay [8], 62% in [9] and 104% in [10].

(Values after ChEMBL document CHEMBL2218924, “A broad activity screen in support of a chemogenomic map for kinase signalling research and drug discovery” (Biochem J, 2013).)
